Rows were chosen to be rich in hits. Some 2% of all compounds tested hit in one or more screens of this group.
PfHsp40 rescue – restores yeast growth despite PfHsp40 toxicity; S. cerevisiae expressing PfHsp40, growth rescue, ATP luminescence; growth rescue, % at 12.5 µM; actives 0.68% (n = 340,000); in the data active = growth rescue above about 28%, passing the limit was not always enough;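 note: yeast W303a lacking pdr1 and pdr3 grown in galactose medium; growth measured after three days at 30 °C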
Y pestis TopoI – inhibitors of Yersinia pestis topoisomerase I | activity, % at 10 µM | AID 504884 | Y. pestis Topo-I cleavage product accumulation, plate reader | actives 0.064% (n = 360,000); in the data active = activity above about 50%, passing the limit was not always enough
PrP 5UTR inh – suppresses PrP 5' UTR mRNA reporter expression. cell-based PrP 5' UTR mRNA reporter, plate reader. inhibition, % (test concentration not listed). actives 0.35% (n = 340,000). AID 488862; in the data active = inhibition above about 52%; note: 0 = median of the neutral control wells
CCHF vOTU inh – CCHFV vOTU protease inhibition. Pep-AMC fluorescence. inhibition, % at 11.5 µM. actives 0.55% (n = 370,000). AID 651958; in the data active = inhibition above about 30%; note: 0% = vehicle wells with enzyme and 100% = no enzyme wells
PrPC surface inh – cell surface PrPC inhibition, primary TR-FRET screen. TR-FRET read-out. AID 720596. P04156. actives 0.43% (n = 370,000). inhibition, % at 13.8 µM; in the data active = inhibition above about 24%; note: 0% = median of the test wells and 100% = reference compound wells
BJeLR viability – kills HRASV12-expressing BJeLR cells | BJeLR (HRASV12) viability, CellTiter-Glo ATP luminescence, 48 h | actives 0.17% (n = 300,000) | inhibition, % (test concentration not listed) | AID 1554; in the data active = inhibition above about 50%
* marks the source's active call; other numbers are inactive results; . = not tested or not shown.

SMILES | PfHsp40 rescue | Y pestis TopoI | PrP 5UTR inh | CCHF vOTU inh | PrPC surface inh | BJeLR viability
CCOc1ccc(C(=O)Nc2ccc(Cc3ccncc3)cc2)cc1Br | 59.7* | 11.0 | -6.1 | -8.9 | -1.4 | -3.5
O=C(NCc1ccccc1)c1ccc2nccnc2c1 | 31.4* | -3.9 | -21.0 | -3.2 | -19.9 | 5.1
COC(=O)C1=C(C)N(Cc2ccc(C(F)(F)F)cc2)C(=NCc2ccccc2)NC1c1ccc(C(F)(F)F)cc1 (stereo not drawn) | . | . | . | 17.3 | -10.7 | .
Cc1cccc(C)c1NC(=O)c1nc(S(=O)(=O)Cc2ccccc2)ncc1Cl | 98.0* | 10.9 | -28.8 | 5.4 | 3.5 | 27.0
Cc1cccc(NC(=O)OC2CC3CC2[C@H]2CCCCN2C3)c1 (stereo partly drawn) | . | . | . | -7.6 | -3.6 | .
COC(=O)C1=C(C)N(Cc2cccc(C(F)(F)F)c2)C(=NCc2cc(OC)c(OC)c(OC)c2)NC1c1ccccc1 (stereo not drawn) | . | . | . | 16.5 | 5.0 | .
Cc1ccc(S(=O)(=O)N(C)c2c(C)ccc(S(=O)(=O)N3CCN(C=O)CC3)c2C)cc1 | 0.8 | 6.6 | -18.0 | -10.2 | 1.5 | -4.3
COC(=O)C1CN(Cc2ccccc2)CCS(=O)(=O)N1Cc1cn(Cc2ccc(F)cc2)nn1 (stereo not drawn) | . | . | . | -0.4 | 1.0 | .
COC(=O)c1ccc2c(C(C)c3ccccc3O)c[nH]c2c1 (stereo not drawn) | . | . | . | -4.5 | -6.1 | .
O=C1N(c2ccc3c(c2)OCCO3)C(c2ccccc2)C1(F)F (stereo not drawn) | 43.4* | 3.1 | -7.0 | -1.5 | 1.3 | -11.8
Clc1ccc(-c2nnc(SCc3cccc4ccccc34)n2Cc2ccco2)cc1 | . | . | . | 17.2 | 17.7 | .
COc1ccc(/C=C2/Sc3ccc(C(=O)N4CCc5ccccc5C4)cc3NC2=O)cc1 | 47.5* | 39.1 | -18.9 | -10.0 | 3.5 | -5.9
COc1ccc(C(=O)Nc2cccc(C(=O)NCc3ccccc3)c2)cc1 | -0.2 | 5.7 | -22.8 | -2.0 | 16.0 | -1.7
N/C(=N\OC(=O)c1ccccc1Cl)c1ccccc1 | 0.9 | -11.0 | -113.5 | -4.9 | 1.3 | 8.6
CCCCNc1c(-c2ccc(SC3CCCCC3)c(OC)c2)nc2ccc(C)cn12 | 173.6* | 18.6 | -11.3 | -15.6 | 4.0 | .
O=c1[nH]c(-c2ccccn2)nc(C(F)(F)F)c1Br | 133.2* | 4.7 | -46.2 | -3.3 | 24.1 | 0.2
C=CCn1c(SCn2nnc3ccccc3c2=O)nnc1-c1ccc(Br)cc1 | 114.3* | 5.2 | -15.2 | 12.8 | 6.3 | -5.7
C=CCn1c2ccccc2c(=O)c2cc(C#Cc3ccccn3)ccc21 | 28.7* | 1.6 | -55.3 | -95.8 | -13.0 | .
O/N=C\c1ccccc1Oc1ccc(F)cc1 | 58.8* | -13.1 | -24.9 | 1.4 | 7.7 | -4.3
COc1cc2ccccc2cc1C(=O)OCC(=O)N(CC(C)C)c1c(N)n(Cc2ccccc2)c(=O)[nH]c1=O | 1.2 | 71.2* | -20.7 | -7.5 | -8.7 | -4.5
CC(NC(=O)Nc1nnc(C(F)(F)F)s1)(C(F)(F)F)C(F)(F)F | -1.6 | 13.0 | -21.4 | 13.0 | 56.9* | 12.0
O=c1c2ccccc2nc(-c2cccc(Cl)c2)n1O | 235.8* | -4.0 | 7.2 | -7.0 | -7.9 | 4.5
Nc1nc2c(ncn2[C@@H]2O[C@H](C(=O)NCC3CCCCC3)[C@@H](O)[C@H]2O)c(=O)[nH]1 | . | . | . | 3.4 | 2.2 | .
S=C(NCCSCc1c(Cl)cccc1Cl)Nc1ccccc1 | 285.0* | 1.0 | -31.6 | 3.2 | 10.1 | .
CCOC(=O)N1CCN(C(=O)C[C@@H]2C[C@@]3(C(=O)OC)CC(C)(C)CC=C3N(Cc3ccccc3)C2=O)CC1 | . | . | . | 20.4 | -0.9 | .
SMILES | PfHsp40 rescue | Y pestis TopoI | PrP 5UTR inh | CCHF vOTU inh | PrPC surface inh | BJeLR viability
CCN1C/C(=C/c2ccc(OC)c(O)c2)C(=O)/C(=C/c2ccc(OC)c(O)c2)C1 | -0.4 | 9.0 | -23.9 | -8.9 | -5.8 | 55.4*
CCOC(=O)[C@]12Cc3ccc(C)cc3[C@H]1N(C1CCCCC1)C(=O)c1cc(OC)ccc12 | . | . | . | 9.2 | 35.6* | .
Cc1cccc(NC(=O)CSc2ccc(-c3ccccn3)nn2)c1C | 200.0* | -2.1 | -27.7 | 4.1 | 0.6 | -1.4
COC(=O)C1CN(Cc2ccc(C)cc2)CCS(=O)(=O)N1Cc1cn(Cc2ccc(Cl)cc2)nn1 (stereo not drawn) | . | . | . | 10.3 | 3.8 | .
Cc1cccc(OP(=O)(NCc2ccccc2)Oc2cccc(C)c2)c1 | 117.9* | 42.3 | -17.9 | 25.4 | 13.9 | -4.1
CCOC(=O)N(C)C[C@H]1OCc2cnnn2CCCC(=O)N([C@H](C)CO)C[C@@H]1C | . | . | . | 18.0 | -6.9 | .
CCN(CC)c1ccc(C=C2C(=O)NC(=S)NC2=O)cc1 | -0.7 | 0.7 | -13.5 | 5.8 | 13.1 | 51.4*
O=c1cc(-c2ccccc2)oc2cc(O)c(O)c(O)c12 | 140.8* | -5.2 | -55.5 | -0.2 | -0.5 | .
O=C(CSc1ccc(-c2ccccn2)nn1)NCc1ccc(Cl)cc1 | 331.0* | 5.5 | -15.7 | -7.0 | -0.9 | -6.3
O=C(/C=C/c1ccccc1[N+](=O)[O-])c1ccccc1Br | 59.9* | -6.5 | -20.1 | -4.4 | -10.9 | 3.9
CC(C)(C)c1ccc(S(=O)(=O)N2CCC(C(=O)NCC3COCCO3)CC2)cc1 (stereo not drawn) | . | . | . | -6.0 | -8.8 | .
CC(C)c1ccc(-c2nnn(CCC(=O)O)n2)cc1 | -0.2 | 8.8 | 72.8* | . | . | -2.4
CCn1c(-c2cc(-c3ccc(C)cc3)nc3ccccc23)n[nH]c1=S | 38.5* | 10.0 | -1.5 | 6.8 | 7.1 | 0.0
O=[N+]([O-])c1ccc(-c2cnc(SCc3ccccc3Cl)[nH]2)cc1 | 149.3* | -28.0 | -29.5 | 4.1 | -3.8 | 1.0
Cc1cc(C)c2c(CN3CCCCC3)cc(=O)oc2c1 | -3.0 | 12.4 | -2.1 | 1.5 | -2.3 | 8.8
O=C(C(=O)N1CCC(CNC(=O)c2cccs2)CC1)c1cc2ccccc2o1 | . | . | . | 13.9 | -10.3 | .
Cc1ccc2oc(-c3ccccc3)c(C(=O)O)c(=O)c2c1 | 443.7* | -14.8 | -106.3 | 7.8 | -7.7 | -18.7
COc1cccc(NC(=O)CNc2cc(S(=O)(=O)N3CCOCC3)ccc2N2CCCC2)c1 | 0.1 | 17.6 | -22.2 | -8.3 | 4.2 | .
Cc1cccc(C)c1N=Nc1c(C)cc(O)cc1C | 781.5* | -9.1 | -8.3 | 16.1 | 0.6 | 24.4
C=CCCC(=O)N1CCC(C(=O)NCC2COc3ccccc3O2)CC1 (stereo not drawn) | . | . | . | -3.9 | -4.8 | .
Cc1cc(F)ccc1-c1cc(C(=O)NCc2cc(C(F)(F)F)cc(C(F)(F)F)c2)[nH]n1 | . | -3.2 | . | 0.3 | 1.3 | .
Cc1ccc(-c2nnc(-c3ccccc3)c(-c3ccccc3)n2)cc1 | 1.7 | 23.0 | -5.8 | -2.0 | -3.0 | 5.4
CC(=O)N1c2c(cc(Br)cc2S(=O)(=O)N2CCN(c3ccccn3)CC2)CC1C (stereo not drawn) | 52.5* | 33.5 | -12.6 | -3.6 | 7.3 | -7.9
N#C/C(=C\c1ccc(O)cc1)C(=O)N1CCCC1 | 0.3 | -3.4 | -17.1 | -5.0 | -0.8 | -3.6
FC(F)(F)c1nnc2c(Sc3ccc(Cl)cc3)nc3ccccc3n12 | 0.0 | -7.8 | -16.6 | -2.9 | 0.3 | 59.4*

High-throughput results (PubChem BioAssay)
